Reference: the supplement of paper PMC10849652
The full data set covers some 7,900 targets. This sample favours those with a hit. About 0.6% of all pairs of compound and target were hits. Values without a mark were called inactive.

Legend:
Experiment in all cases: log2 fold change, soluble protein after heating vs DMSO (PISA); higher = thermal stabilisation; K562 cells, 10 uM, 30 min; active = over 0.2 and 3.5 SD of the protein, either way, in both replicates (recomputed)
[1] = compound: C#Cc1cccc(Nc2ncnc3cc(OCCOC)c(OCCOC)cc23)c1 [erlotinib]
Method in brief: (§1)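 K562 cells (2×10^6 cells/mL) were treated with 10 μM compound for 30 min, and aliquots were heated for 3 min over 48°C-58°C. Pooled aliquots were extracted in PBS with 0.5% NP-40 at 4°C, and the supernatant after 21,000xg for 90 min was measured by TMTpro 16plex LC-MS/MS with channel sums equalised. Reported thermal stability, relative to control samples and from duplicates, is a log2 fold change.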

[2] = compound: C/C(=N\NC(=O)C1=CC(=CC=C1)S(=O)(=O)N2CCOCC2)/C3=C(C=CC(=C3)Cl)O
Method in brief: as §1

[3] = compound: C1=CC(=C(C=C1Cl)C2=NC3=NC=CN=C3C(=N2)NC4=CC=NC=C4)F
Method in brief: as §1

[4] = compound: C1=CC(=CC=C1C2=NC3=C(N2)C=C(C=C3)C(=O)N)OC4=CC=C(C=C4)Cl
Method in brief: as §1

[5] = compound: C1=CC2=C(C=CC(=C2)/C=C\3/C(=O)NC(=NCC4=CC=CS4)S3)N=C1
Method in brief: as §1

[6] = compound: C1=CC2=NC=CN=C2C=C1/C=C/3\C(=O)NC(=O)S3
Method in brief: as §1

[7] = compound: C1=CC=C(C=C1)C2=NC(=C(N2)C3=CC=NC=C3)C4=CC(=C(C=C4)Cl)O
Method in brief: as §1

[8] = compound: C1=CC=C2C(=C1)C3=NNC4=CC=CC(=C43)C2=O
Method in brief: as §1

[9] = compound: C1CCN(C1)C(=O)NC2=CC=CC(=C2)NC3=NC=C(C(=N3)NCCC4=CN=CN4)Br
Method in brief: as §1

[10] = compound: C1CN(CCC1(CC2=CC=C(C=C2)Cl)N)C3=NC=NC4=C3C=CN4
Method in brief: as §1

[11] = compound: C1COCCN1CCN2C3=CC=CC=C3N=C2NC(=O)C4=CC(=CC=C4)[N+](=O)[O-] [IRAK-1-4 Inhibitor I]
Method in brief: as §1

[12] = compound: C=CC(=O)N1CCC[C@@H](n2nc(-c3ccc(Oc4ccccc4)cc3)c3c(N)ncnc32)C1 [ibrutinib]
Method in brief: as §1

[13] = compound: CC(=O)c1cnc2ccc(-c3cc(Cl)c(O)c(Cl)c3)nc2c1N[C@H]1CC[C@H](CN(C)C)CC1
Method in brief: as §1

[14] = compound: CC(C)(C)Cn1c(N)nc2ccc(-c3[nH]c(C(C)(C)C)nc3-c3ccc(F)cc3)nc21 [ralimetinib]
Method in brief: as §1

[15] = compound: CC(C)(O)CC(=O)NCCn1ccc2ncnc(Nc3ccc(Oc4cccc(C(F)(F)F)c4)c(Cl)c3)c21
Method in brief: as §1

[16] = compound: CC(C)C1=C2N=C(C=C(N2N=C1)NCC3=CC=CC=C3)NCCCCCCN
Method in brief: as §1

[17] = compound: CC(C)C[C@@H](C=O)NC(=O)[C@H](CC(C)C)NC(=O)[C@H](CC(C)C)NC(=O)OCc1ccccc1
Method in brief: as §1

[18] = compound: CC(C)N(C[C@H]1O[C@@H](n2cnc3c(N)ncnc32)[C@H](O)[C@@H]1O)[C@H]1C[C@@H](CCc2nc3cc(C(C)(C)C)ccc3[nH]2)C1 [pinometostat]
Method in brief: as §1

[19] = compound: CC1=C(C(CC(=O)N1)C2=CC=C(C=C2)C(F)(F)F)C(=O)NC3=C(C=C4C(=C3)C=NN4)F
Method in brief: as §1

[20] = compound: CC1=C(C2=C(C=C1)C(=O)C3=CC=CC=C3N2CCCN)C
Method in brief: as §1

UniProt Q9UEY8, sequence (Q9UEY8 whole entry, looked up): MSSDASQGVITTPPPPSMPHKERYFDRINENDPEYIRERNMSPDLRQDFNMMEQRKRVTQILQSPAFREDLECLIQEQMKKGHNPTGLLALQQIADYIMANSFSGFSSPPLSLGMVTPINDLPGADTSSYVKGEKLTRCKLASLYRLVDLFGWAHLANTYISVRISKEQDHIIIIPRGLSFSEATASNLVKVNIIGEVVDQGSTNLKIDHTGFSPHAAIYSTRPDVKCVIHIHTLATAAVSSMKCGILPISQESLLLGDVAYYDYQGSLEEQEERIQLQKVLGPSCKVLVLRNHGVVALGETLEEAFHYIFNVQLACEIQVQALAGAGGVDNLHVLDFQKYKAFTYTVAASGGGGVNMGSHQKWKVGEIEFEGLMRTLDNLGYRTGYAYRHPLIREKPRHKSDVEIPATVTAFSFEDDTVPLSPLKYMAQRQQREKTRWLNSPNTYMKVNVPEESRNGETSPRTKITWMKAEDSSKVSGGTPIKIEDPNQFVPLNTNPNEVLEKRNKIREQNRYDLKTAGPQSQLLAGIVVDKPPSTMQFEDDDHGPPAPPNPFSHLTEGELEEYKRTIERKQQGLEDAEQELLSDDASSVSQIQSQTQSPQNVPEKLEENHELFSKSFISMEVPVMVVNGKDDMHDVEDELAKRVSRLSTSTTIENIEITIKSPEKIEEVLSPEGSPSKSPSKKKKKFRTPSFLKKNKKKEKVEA
UniProt Q9Y679, sequence (Q9Y679 whole entry, looked up): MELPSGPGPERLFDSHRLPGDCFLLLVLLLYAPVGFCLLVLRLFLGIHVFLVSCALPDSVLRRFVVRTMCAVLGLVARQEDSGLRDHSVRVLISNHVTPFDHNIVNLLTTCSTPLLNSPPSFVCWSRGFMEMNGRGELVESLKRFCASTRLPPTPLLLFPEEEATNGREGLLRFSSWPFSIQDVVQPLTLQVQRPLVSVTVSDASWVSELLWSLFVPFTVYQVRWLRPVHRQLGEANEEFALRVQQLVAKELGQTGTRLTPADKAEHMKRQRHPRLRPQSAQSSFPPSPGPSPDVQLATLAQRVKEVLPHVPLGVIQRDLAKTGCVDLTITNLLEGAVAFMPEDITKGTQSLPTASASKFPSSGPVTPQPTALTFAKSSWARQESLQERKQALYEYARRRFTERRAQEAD
UniProt O00763, sequence (O00763 whole entry, looked up): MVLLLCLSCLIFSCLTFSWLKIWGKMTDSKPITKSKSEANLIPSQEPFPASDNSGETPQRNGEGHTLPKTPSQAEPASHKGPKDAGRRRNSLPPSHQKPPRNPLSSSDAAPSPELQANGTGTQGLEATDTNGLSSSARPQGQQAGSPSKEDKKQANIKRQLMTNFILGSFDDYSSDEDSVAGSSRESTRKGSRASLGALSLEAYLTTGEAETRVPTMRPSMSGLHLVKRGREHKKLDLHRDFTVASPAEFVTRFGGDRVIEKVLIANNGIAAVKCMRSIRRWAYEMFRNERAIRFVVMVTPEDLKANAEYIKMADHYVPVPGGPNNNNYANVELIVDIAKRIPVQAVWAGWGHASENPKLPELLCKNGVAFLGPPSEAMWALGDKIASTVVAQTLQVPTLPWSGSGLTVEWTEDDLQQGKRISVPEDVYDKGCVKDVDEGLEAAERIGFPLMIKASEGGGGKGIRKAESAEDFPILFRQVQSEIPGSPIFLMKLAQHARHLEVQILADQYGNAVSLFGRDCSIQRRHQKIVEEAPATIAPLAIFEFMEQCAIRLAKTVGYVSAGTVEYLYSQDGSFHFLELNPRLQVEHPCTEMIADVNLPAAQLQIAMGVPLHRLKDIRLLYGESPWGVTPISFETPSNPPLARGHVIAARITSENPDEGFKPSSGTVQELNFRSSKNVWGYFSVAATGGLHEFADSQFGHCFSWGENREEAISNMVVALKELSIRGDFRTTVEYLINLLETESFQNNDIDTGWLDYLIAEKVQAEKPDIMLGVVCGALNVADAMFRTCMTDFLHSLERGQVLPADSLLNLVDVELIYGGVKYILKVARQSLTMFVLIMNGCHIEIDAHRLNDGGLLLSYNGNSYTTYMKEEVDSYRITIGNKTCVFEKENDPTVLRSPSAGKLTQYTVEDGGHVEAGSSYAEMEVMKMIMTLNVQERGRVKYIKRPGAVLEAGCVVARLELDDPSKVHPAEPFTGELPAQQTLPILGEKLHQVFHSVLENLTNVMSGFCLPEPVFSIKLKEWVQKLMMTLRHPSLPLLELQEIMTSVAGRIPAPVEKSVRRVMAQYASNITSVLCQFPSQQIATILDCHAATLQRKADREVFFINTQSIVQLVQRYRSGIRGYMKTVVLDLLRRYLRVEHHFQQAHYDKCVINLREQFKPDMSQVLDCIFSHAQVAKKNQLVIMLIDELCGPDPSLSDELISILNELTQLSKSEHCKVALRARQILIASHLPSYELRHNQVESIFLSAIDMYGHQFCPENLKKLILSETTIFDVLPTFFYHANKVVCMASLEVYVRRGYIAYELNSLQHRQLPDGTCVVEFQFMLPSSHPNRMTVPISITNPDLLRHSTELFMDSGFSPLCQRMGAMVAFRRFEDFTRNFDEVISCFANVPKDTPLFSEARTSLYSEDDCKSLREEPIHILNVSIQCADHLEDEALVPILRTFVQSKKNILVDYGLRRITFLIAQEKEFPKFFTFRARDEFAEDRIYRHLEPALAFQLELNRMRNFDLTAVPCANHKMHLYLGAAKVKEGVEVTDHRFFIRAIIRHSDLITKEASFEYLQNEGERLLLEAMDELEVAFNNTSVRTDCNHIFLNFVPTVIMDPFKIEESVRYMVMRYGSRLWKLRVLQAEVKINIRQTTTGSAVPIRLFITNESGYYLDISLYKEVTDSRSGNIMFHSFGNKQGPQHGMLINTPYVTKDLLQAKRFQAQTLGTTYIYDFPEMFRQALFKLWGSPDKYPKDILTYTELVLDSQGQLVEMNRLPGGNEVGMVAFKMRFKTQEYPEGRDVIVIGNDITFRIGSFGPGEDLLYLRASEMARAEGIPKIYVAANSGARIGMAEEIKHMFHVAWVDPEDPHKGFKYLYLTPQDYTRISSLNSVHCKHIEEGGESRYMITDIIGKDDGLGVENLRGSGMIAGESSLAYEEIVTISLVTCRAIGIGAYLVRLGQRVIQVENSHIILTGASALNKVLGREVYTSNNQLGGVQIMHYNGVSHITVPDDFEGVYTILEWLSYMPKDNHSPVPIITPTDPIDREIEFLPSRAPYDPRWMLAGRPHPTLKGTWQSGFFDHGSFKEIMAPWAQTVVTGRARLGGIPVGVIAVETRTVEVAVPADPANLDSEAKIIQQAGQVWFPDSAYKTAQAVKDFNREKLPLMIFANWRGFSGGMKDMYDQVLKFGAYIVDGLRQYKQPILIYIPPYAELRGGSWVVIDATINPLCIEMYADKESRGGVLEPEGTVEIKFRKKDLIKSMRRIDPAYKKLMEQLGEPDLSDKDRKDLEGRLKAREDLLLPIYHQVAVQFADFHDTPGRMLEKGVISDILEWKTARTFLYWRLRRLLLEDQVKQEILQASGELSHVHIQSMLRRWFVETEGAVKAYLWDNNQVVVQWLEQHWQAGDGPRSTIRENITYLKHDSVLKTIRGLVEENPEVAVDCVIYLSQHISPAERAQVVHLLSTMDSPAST
UniProt Q9Y3D8, sequence (Q9Y3D8 whole entry, looked up): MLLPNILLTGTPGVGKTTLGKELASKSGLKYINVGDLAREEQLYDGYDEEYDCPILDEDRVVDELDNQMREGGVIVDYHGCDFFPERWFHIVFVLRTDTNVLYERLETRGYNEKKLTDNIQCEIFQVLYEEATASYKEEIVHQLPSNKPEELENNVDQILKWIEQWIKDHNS
UniProt Q93084, sequence (Q93084 whole entry, looked up): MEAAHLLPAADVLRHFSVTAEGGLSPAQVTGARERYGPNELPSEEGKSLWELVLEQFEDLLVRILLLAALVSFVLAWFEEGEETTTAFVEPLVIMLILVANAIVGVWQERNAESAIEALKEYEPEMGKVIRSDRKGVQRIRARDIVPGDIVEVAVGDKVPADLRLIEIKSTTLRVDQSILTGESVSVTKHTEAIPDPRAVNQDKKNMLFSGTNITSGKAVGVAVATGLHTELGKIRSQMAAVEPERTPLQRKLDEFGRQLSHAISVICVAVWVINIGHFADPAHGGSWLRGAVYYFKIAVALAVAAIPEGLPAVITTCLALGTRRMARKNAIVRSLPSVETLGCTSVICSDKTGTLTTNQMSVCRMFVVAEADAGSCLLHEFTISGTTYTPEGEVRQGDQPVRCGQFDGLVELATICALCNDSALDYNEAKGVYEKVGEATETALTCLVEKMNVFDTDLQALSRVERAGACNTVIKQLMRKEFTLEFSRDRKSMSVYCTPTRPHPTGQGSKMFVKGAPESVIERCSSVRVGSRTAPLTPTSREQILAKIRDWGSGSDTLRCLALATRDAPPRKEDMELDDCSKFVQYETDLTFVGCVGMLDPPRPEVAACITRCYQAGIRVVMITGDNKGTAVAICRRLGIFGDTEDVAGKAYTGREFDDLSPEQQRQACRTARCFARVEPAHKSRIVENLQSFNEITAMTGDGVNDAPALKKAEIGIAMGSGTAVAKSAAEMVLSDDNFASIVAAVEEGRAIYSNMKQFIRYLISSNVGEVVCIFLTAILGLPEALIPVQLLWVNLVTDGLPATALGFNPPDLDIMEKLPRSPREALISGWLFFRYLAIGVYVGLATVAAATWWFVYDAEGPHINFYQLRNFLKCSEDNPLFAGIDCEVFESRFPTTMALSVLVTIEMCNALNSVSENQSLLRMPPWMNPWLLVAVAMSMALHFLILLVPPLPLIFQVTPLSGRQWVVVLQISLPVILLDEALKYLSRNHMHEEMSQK

Target | log2 fold change [1] | log2 fold change [2] | log2 fold change [3] | log2 fold change [4] | log2 fold change [5] | log2 fold change [6] | log2 fold change [7] | log2 fold change [8] | log2 fold change [9] | log2 fold change [10] | log2 fold change [11] | log2 fold change [12] | log2 fold change [13] | log2 fold change [14] | log2 fold change [15] | log2 fold change [16] | log2 fold change [17] | log2 fold change [18] | log2 fold change [19] | log2 fold change [20]
ACADM isoform 2 (UniProt P11310) | -0.015 | 0.014 | 0.013 | 0.149 | 0.044 | 0.002 | 0.059 | -0.001 | 0.008 | 0.067 | 0.028 | 0.034 | -0.013 | -0.068 | -0.043 | 0.051 | -0.001 | -0.085 | -0.006 | 0
AUP1 (UniProt Q9Y679) | 0.018 | 0.055 | 0.068 | 0.049 | 0.006 | 0.055 | 0.078 | 0.004 | -0.031 | -0.018 | 0.035 | -0.026 | 0.003 | 0.007 | -0.164 | -0.482 (active) | -0.033 | 0.011 | -0.036 | 0.08
ADD3 (UniProt Q9UEY8) | 0.018 | 0 | -0.008 | 0.025 | 0.02 | 0.013 | -0.025 | -0.024 | -0.015 | 0.031 | 0.063 | 0.025 | -0.29 (active) | -0.011 | 0.008 | 0.097 | 0.018 | -0.034 | 0.019 | 0.014
AK6 (UniProt Q9Y3D8) | 0.105 | 0.108 | 0.007 | -0.157 | 0.194 | 0.025 | 0.046 | -0.027 | -0.041 | -0.085 | -0.051 | -0.014 | -0.132 | 0.067 | -0.175 | -0.309 | 0.039 | 0.078 | 0.061 | 0.138
ADK (UniProt P55263) | 0.293 | -0.034 | 0.06 | -0.062 | 0.079 | 0.005 | 0.035 | 0.042 | -0.032 | 0.085 | 0.08 | 0.034 | 0.184 | 0.246 | -0.002 | 0.074 | -0.058 | 0.016 | -0.101 | -0.001
ATP2A3 isoform 2 (UniProt Q93084) | -0.002 | -0.002 | 0.053 | -0.002 | -0.014 | 0.014 | -0.003 | -0.04 | -0.025 | 0.059 | 0.038 | -0.013 | 0.001 | -0.023 | 0.018 | -0.295 (active) | -0.044 | 0.005 | 0.012 | -0.009
BYSL (UniProt Q13895) | -0.009 | 0.014 | -0.05 | -0.006 | -0.046 | 0.027 | -0.018 | 0.075 | -0.042 | -0.289 | -0.115 | -0.054 | 0.043 | 0.051 | -0.11 | -0.109 | 0.092 | 0.118 | -0.007 | -0.495 (active)
ACACB (UniProt O00763) | 0.048 | -0.094 | -0.212 | -0.108 | 0.07 | -0.123 | 0.132 | -0.028 | -0.059 | -0.143 | -0.23 | 0.02 | 0.108 | 0.216 | 0 | -0.515 (active) | 0.066 | 0.315 | 0.11 | 0.027
